The text below walks through data of the supplement of paper PMC6555819.

The first assay concerns LXRa:RXRa (NR concentration 270 nM, RXRa partner concentration 90 nM). The assay can be described thus: PBM binding z-score (relative to random genomic background probes); higher = stronger binding; sequences stand for … in GC…GCGATTGACAGCGTAGAATGAAGG
The essentials:
(§1)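 On custom Agilent 4×180K arrays, double-stranded probes with 34-nt variable regions carried direct-repeat seeds, single-nucleotide variants, half-site ablations or random human genomic background. Ligand-free nuclear receptor dimers were applied for 1 h, and binding was read with antibodies against each partner (one per run). Binding z-scores come from regression-normalized fluorescence, with the random background probes as reference.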
Sequence CCTTGCGGGTCACGAGGTTATAGCACGACGAGCG gave a PBM binding z-score of 4.25.
On the same count and under the same terms, with TCGAGTAGGTTACCAATGGGGCTTTCAGCTTTCT the figure was 0.131.
Consider CGTCCAAGGACAAGGTCAGTGAAAGAGACTCGAA, for which the PBM binding z-score came to 1.45.
On the same count and under the same terms, then ATCTCTAGGTAAGACTCAGTTCAGAGAAGAACGC, with 0.578; and TCTTGTAGATCAACAGGAGGTTAAGAAAGATCGA, with 1.19.
The sequence CCAGACAGGTGAGAAGGTAACTCAACCTCGATTA had a PBM binding z-score of 0.167.
CTACCAAGGTGAGCAAGGTCGTTGATTACTATTC: the PBM binding z-score came out at 0.615.
For AGTCAAAGTACACTAGGTAACGTAAGATTCAGCT, the PBM binding z-score was -0.26.
On the same count and under the same terms, then CGAACTAGGTCAGAAAAGGACAGTGAAGGATGAT, with 0.723.
Sequence TCATATAGGTAAATGCTAGCTGAAAGTCCGATCT displayed a PBM binding z-score of 0.665.
As for TTACTAAGGTGAGCTGAGGTCGTTGATCCAACTC, the PBM binding z-score was 1.54.
On the same count and under the same terms, with ACTAGCAGGCCAAGTTTGGGTTACTCAAACAAAG the figure was -0.429; with TTACCAAGGTGAGCTGAGGACGTTGATCCAACTC, -0.166.
ATCTCTAGGTAAAAGTTCAATGAATCCCGAGGAT: the PBM binding z-score stood at 2.65.
Same read-out and setting: with GTACCAAGGTGAATGGGTCGTTGATGAGTAGGCG the figure was 0.288.
Same read-out and setting: with CAGCCTAGGTCAGGGCCAGTATCGGAGGAACGTT the figure was 0.907; with CAAACTAGGTCAGGAGGTCAAAGTCCGCTTCCCG, 5.22; with TAGCCTAGGTCATTCGGGCCAGTATAGTGTCGGC, 3.71.
Same read-out and setting: with ACAGACAGGCGAGTGAAGGTAACTCAGCTGGACG the figure was -0.221; with GGAACCAGGGCATTCGAGTTGATAGCATGGCGAT, 0.74.
For the sequence ATATGTAGGTTATCGGGTCAGTCAGTTTGCGCAT, the PBM binding z-score stood at 2.12.
In turn, CCTTACGGGTCACTGACAGGTTATATCATTTGGA displayed a PBM binding z-score of 4.27.
On the same count and under the same terms, then GCTCGGAGGACAAGGTCAAAGCTTTGTCCGTAGA, with 3.98; and GCTAGTTGGTCAGTAAAAGGCCACACACCGGTCG, with -0.0882; and CCTTACGGGTCACTGACCGGTTATAGCATTTGGA, with 5.49.
On the same count and under the same terms, with CCTACTGGGCCACGAAGGGTCATTGATTCAGTGA the figure was 2.97.
With AGAATGAGGGCACGCTGAGTTGATAGCAGAGTAG, the PBM binding z-score came out at 1.11.
Still for that read-out and setting: with GCTAACAGGCCATTTGGGTCACTCAATGACGGGC the figure was 0.268; with TCGAGTAGGTTAGCGGCATTCAGAATGGCGTCGA, -0.487; with TATACAGGGTTAAAGGCCAGAGTACGAATGTCGA, 2.59.
The sequence CGAACTAGGTCTTCCAGGACAGTGAATACATTGA came in with a PBM binding z-score of -0.496.
Same read-out and setting: with TTACCAAGGTGAGCTGAAGTCGTTGATCCAACTC the figure was -0.529; with CGTGCAAGGTCAAGGTCAGTGAAAGAGACTCGAA, 5.78; with CCGAGTAGGTTATGGGGCAATCAGGCAACGGTGA, 0.461.
Same read-out and setting: with GCAGACGGGTGAAACGCAGGTAACTCAGGGTGGC the figure was -0.337; with TATAGAGGGTCAAAGGCCAGAGTACGAATGTCGA, 4.84.
Regarding GATACAGGGTCAGCTATAGGCCAGAGTATGGAAA, the PBM binding z-score is 2.57.
Sequence ATCTCTAGGTAAGACTCAGTTCAGGGAAGAACGC yielded a PBM binding z-score of 0.883.
AATACAGGGTCATCGTAGGCCTGAGTACGCACAG displayed a PBM binding z-score of 5.77.
Still for that read-out and setting: then TCTTGTAGATCACAGGTTAAGAAAGCCGAAGCCT, with 0.575.

In the next assay the test system is LXRa homodimer (NR concentration 270 nM). Described as above. In outline: as §1
Sequence CCTTGCGGGTCACGAGGTTATAGCACGACGAGCG showed a PBM binding z-score of 0.382.
Still for that read-out and setting: with TCGAGTAGGTTACCAATGGGGCTTTCAGCTTTCT the figure was -1.06; with CGTCCAAGGACAAGGTCAGTGAAAGAGACTCGAA, -0.433; with ATCTCTAGGTAAGACTCAGTTCAGAGAAGAACGC, 0.401.
On to TCTTGTAGATCAACAGGAGGTTAAGAAAGATCGA, for which the PBM binding z-score was found to be 0.133.
Still for that read-out and setting: with CCAGACAGGTGAGAAGGTAACTCAACCTCGATTA the figure was 0.188; with CTACCAAGGTGAGCAAGGTCGTTGATTACTATTC, -0.2; with AGTCAAAGTACACTAGGTAACGTAAGATTCAGCT, -0.164.
CGAACTAGGTCAGAAAAGGACAGTGAAGGATGAT gave a PBM binding z-score of -0.125.
Same read-out and setting: then TCATATAGGTAAATGCTAGCTGAAAGTCCGATCT, with -0.000947.
The sequence TTACTAAGGTGAGCTGAGGTCGTTGATCCAACTC yielded a PBM binding z-score of -0.344.
Same read-out and setting: with ACTAGCAGGCCAAGTTTGGGTTACTCAAACAAAG the figure was -0.394; with TTACCAAGGTGAGCTGAGGACGTTGATCCAACTC, -0.767; with ATCTCTAGGTAAAAGTTCAATGAATCCCGAGGAT, 2.7.
In the case of GTACCAAGGTGAATGGGTCGTTGATGAGTAGGCG, the PBM binding z-score is -0.238.
The same measure, in the same setting: with CAGCCTAGGTCAGGGCCAGTATCGGAGGAACGTT the figure was -0.258.
With CAAACTAGGTCAGGAGGTCAAAGTCCGCTTCCCG, the PBM binding z-score is 4.23.
The sequence TAGCCTAGGTCATTCGGGCCAGTATAGTGTCGGC had a PBM binding z-score of 1.53.
ACAGACAGGCGAGTGAAGGTAACTCAGCTGGACG had a PBM binding z-score of -0.463.
Still for that read-out and setting: then GGAACCAGGGCATTCGAGTTGATAGCATGGCGAT, with -0.0183.
In turn, ATATGTAGGTTATCGGGTCAGTCAGTTTGCGCAT displayed a PBM binding z-score of 0.91.
Same read-out and setting: then CCTTACGGGTCACTGACAGGTTATATCATTTGGA, with 0.675.
Still for that read-out and setting: then GCTCGGAGGACAAGGTCAAAGCTTTGTCCGTAGA, with 0.466.
Still for that read-out and setting: then GCTAGTTGGTCAGTAAAAGGCCACACACCGGTCG, with -0.17.
With CCTTACGGGTCACTGACCGGTTATAGCATTTGGA, the PBM binding z-score is 1.84.
The sequence CCTACTGGGCCACGAAGGGTCATTGATTCAGTGA returned a PBM binding z-score of 0.54.
In turn, AGAATGAGGGCACGCTGAGTTGATAGCAGAGTAG had a PBM binding z-score of -0.448.
Same read-out and setting: then GCTAACAGGCCATTTGGGTCACTCAATGACGGGC, with -0.00824; and TCGAGTAGGTTAGCGGCATTCAGAATGGCGTCGA, with -0.848; and TATACAGGGTTAAAGGCCAGAGTACGAATGTCGA, with 0.356.
CGAACTAGGTCTTCCAGGACAGTGAATACATTGA yielded a PBM binding z-score of 0.128.
Still for that read-out and setting: with TTACCAAGGTGAGCTGAAGTCGTTGATCCAACTC the figure was -0.801; with CGTGCAAGGTCAAGGTCAGTGAAAGAGACTCGAA, 1.12.
In the case of CCGAGTAGGTTATGGGGCAATCAGGCAACGGTGA, the PBM binding z-score stood at 0.13.
For GCAGACGGGTGAAACGCAGGTAACTCAGGGTGGC, the PBM binding z-score was -0.751.
Turning to TATAGAGGGTCAAAGGCCAGAGTACGAATGTCGA, the PBM binding z-score was found to be 0.902.
The same measure, in the same setting: with GATACAGGGTCAGCTATAGGCCAGAGTATGGAAA the figure was -0.223.
The sequence ATCTCTAGGTAAGACTCAGTTCAGGGAAGAACGC came in with a PBM binding z-score of 0.863.
With AATACAGGGTCATCGTAGGCCTGAGTACGCACAG, the PBM binding z-score is 1.91.
In the case of TCTTGTAGATCACAGGTTAAGAAAGCCGAAGCCT, the PBM binding z-score is -0.161.
